# Rows were chosen to be rich in hits. Some 3.7% of all compounds tested hit in one or more screens of this group.
# B2AR arrestin ag = ADRB2 beta-arrestin recruitment; 44,000 tested, under 10 active; AID 1347077; HTLA Tango cells, beta-arrestin recruitment, luciferase luminescence, 18 h; Potency, µM (highest dose often 46.1 µM), most hits filed as activators; P07550
#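 Luminescence read-out: arrestin recruitment to recombinant beta2-AR releases tTA, inducing luciferase. Cells exposed 18 hr at 37 degrees C to up to 46 microM compound; %Activity from corrected signal, concentration-response curves classified by r2, magnitude and efficacy.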
# TSG101-PTAP inh = TSG101-PTAP interaction inhibition, HIV-1 budding. Fluorescence polarization, FITC-PTAP peptide/Tsg101, 20 min. Potency, µM (series often up to 115 µM), most hits filed as inhibitors. 44,000 tested, under 10 active. AID 1347069
#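 Fluorescence polarization binding of Tsg101 binding domain (10 uM final) to FITC-labeled PTAP-motif peptide (50 nM final) in HEPES pH 7.5/NaCl/Tween 20/EDTA/TCEP buffer; 20 min at r.t. Actives by curve class, <25 µM, efficacy <60% inhibition.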
# NTMT1 inhibitor = blocks human N-terminal methyltransferase 1 activity. Q9BV86. 59,000 tested, 2.5% active. NTMT1 MTase-Glo SAH luminescence, purified enzyme. Potency, µM (doses to about 114 µM), most hits filed as inhibitors; note: nearly all actives have a fitted effect of over 65% in size
# Target sequence (Q9BV86 whole entry, looked up): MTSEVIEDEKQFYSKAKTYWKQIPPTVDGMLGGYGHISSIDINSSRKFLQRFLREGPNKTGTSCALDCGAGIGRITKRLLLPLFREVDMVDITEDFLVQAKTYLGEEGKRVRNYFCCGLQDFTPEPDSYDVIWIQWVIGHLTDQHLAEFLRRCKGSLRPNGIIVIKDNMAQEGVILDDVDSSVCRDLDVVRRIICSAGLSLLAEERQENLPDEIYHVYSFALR
# GALK inhibitor = inhibitors of human galactokinase (GALK); 44,000 tested, under 10 active; AID 1347072; Potency, µM (doses to about 57.5 µM), usual class: inhibitors; P51570; recombinant GALK, Kinase-Glo ATP luminescence, 1 h
#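 Reactions with and without enzyme served as controls. GALK at 5 nM phosphorylates 100 uM galactose using 35 uM ATP (HEPES pH 8.0, Mg2+) for 1 h at RT, with luminescence read 10 min after adding Kinase-Glo Plus.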
# FH mod = Identification of activators of human fumarate hydratase by quantitative high-throughput screening; Fumarate hydratase, mitochondrial (Homo sapiens), P07954; FH coupled MDH/diaphorase resazurin fluorescence, 15 min; Potency, µM (top dose mostly 79.9 µM), usual class: inhibitors; 54,000 tested, 0.22% active; note: the screen sought activators but most active calls are inhibition curves; nearly all actives have a fitted effect of over 45% in size
# DRV1 agonist = activates human resolvin D1 receptor GPR32; 48,000 tested, 2.5% active; activation, % at 76.9 µM; AID 1346428; CHO-K1 GPR32 beta-arrestin PathHunter luminescence, 90 min; zero percent set by DMSO-only wells; O75388;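 active = activation of at least 60% and not above a set upper limit, about 1 call in 100 departs from these limits; inconclusive = activation of 40% to 60%, or above that upper limit; inactive = activation under 40%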
# Target sequence (O75388 whole entry, looked up): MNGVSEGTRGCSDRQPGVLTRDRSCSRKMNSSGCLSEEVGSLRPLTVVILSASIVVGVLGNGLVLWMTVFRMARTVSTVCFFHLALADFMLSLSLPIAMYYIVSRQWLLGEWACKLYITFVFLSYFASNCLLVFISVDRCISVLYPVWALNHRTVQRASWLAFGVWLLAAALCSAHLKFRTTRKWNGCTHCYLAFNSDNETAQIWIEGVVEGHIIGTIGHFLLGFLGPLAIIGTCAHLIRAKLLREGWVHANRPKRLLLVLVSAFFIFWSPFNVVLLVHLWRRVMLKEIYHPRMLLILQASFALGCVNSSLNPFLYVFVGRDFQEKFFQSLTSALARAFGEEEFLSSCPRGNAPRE
#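 Beta-arrestin recruitment read-out: luminescence from complemented beta-Gal in CHO-K1 GPR32 PathHunter cells, measured 1 h after detection reagent at ambient temperature following 90 min compound exposure at 37 °C; DMSO served as basal (EC0) control.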
# Hits are given with their value; n = inactive; u = inconclusive; x = not tested or not shown; ! = not active in a repeat; [ ] = remark or other dose. Unless noted, calls come from the whole dose curve; as a rule, active = well fitted curve in the direction sought with a large enough effect; inconclusive = small, poorly fitted or top-dose-only effect, or another doubt; inactive = no such curve, though single readings can be large; an effect the other way counts as inactive or inconclusive.
SMILES,B2AR arrestin ag,TSG101-PTAP inh,NTMT1 inhibitor,GALK inhibitor,FH mod,DRV1 agonist
N#CC1=C2SCN(C3CCCCC3)CN2C(=O)CC1c1ccc(Br)cc1 (centres undefined),n,n,35µM,n,n,n
CC(C)OC(=O)C(C(=O)OC(C)C)=C1SC=CS1,x,x,u,x,n,73.1
C[C@H](Cc1ccccc1)Nc1ncnc2c1ncn2[C@@H]1O[C@H](CO)C(O)[C@H]1O (some centres undefined),x,x,x,x,n,x
C[Se]CCC(N)C(=O)O (centres undefined),x,x,16µM!,x,n,x
C/C1=C\[C@H]2OC(=O)[C@@H](C)[C@@H]2CC/C(C(=O)O)=C/CC1,x,x,n,x,n,x
COC(=O)C1=C(C)NC(COC(N)=O)=C(C(=O)OC(C)C)C1c1cccc(Cl)c1Cl (centres undefined),x,x,u,x,u,86
Cc1ccc(CNC(=O)c2sc3nc(-c4ccc(F)cc4)ccc3c2N)cc1,n,n,n,n,n,96
COc1ccc(NC(=O)Cn2nnc(C(=O)NCCc3ccccc3)c2N)cc1,n,n,n,n,n,n
CNCC[C@H](Oc1cccc2ccccc12)c1cccs1,x,x,u,x,n,99.1
CCOc1ccc(C2Nc3ccccc3-c3nnc(SCc4ccccc4)nc3O2)cc1OC (centres undefined),n,n,n,n,n,n
O=C(O)c1cccnc1Nc1cccc(C(F)(F)F)c1,x,x,u,x,n,100.1!
COc1ccc(C(=O)CN2CCN(S(=O)(=O)c3ccc(C(C)C)cc3)CC2)cc1,n,n,56µM,n,n,n
COc1cc(Cl)ccc1C(=O)Nc1nc(-c2ccccc2)cs1,x,x,n,x,x,x
COc1ccc(-c2noc(CSc3nc4ccccc4[nH]3)n2)cc1,n,n,n,n,n,96.1
O=c1[nH]c2ccccc2c(=O)n1CCCl,x,x,u,x,n,n
NC1CCC(Nc2nc(Nc3ccc(C(=O)N4CCCCC4)cc3)c3ncn(-c4cccc(F)c4)c3n2)CC1 (centres undefined),x,x,40µM,x,n,x
CCCN(CCC)CC(O)Cn1cc(/C=C/C(=O)c2ccc(Br)cc2)c2ccccc21 (centres undefined),n,n,n,n,n,n
CCn1cc(C(=O)N2CCN(c3cccc(C(F)(F)F)c3)CC2)c2cc(OC)c(OC)cc2c1=O,n,n,n,n,n,n
N#Cc1c(-c2ccccc2C(F)(F)F)nc2ccccc2c1NCc1ccc(-c2cccnc2)cc1,x,x,n,x,x,x
O=c1oc2cc(O)ccc2s1,x,x,n,x,n,x
O=C(Nc1cccc(C(F)(F)F)c1)c1cccc(C(=O)Nc2cccc(C(F)(F)F)c2)c1,n,n,n,n,n,u
CCC1=C[C@@H]2CN(C1)Cc1c([nH]c3ccccc13)[C@@](C(=O)OC)(c1cc3c(cc1OC)N(C)[C@@H]1[C@@](O)(C(=O)OC)[C@H](OC(C)=O)[C@]4(CC)C=CCN5CC[C@]31[C@@H]54)C2,x,x,17.1µM,x,n,x
O=C1CCCC2=C1C(c1[nH]ncc1Cl)N=C(Nc1nc3ccccc3s1)N2 (centres undefined),x,x,n,x,x,x
COc1ccccc1C1N=C(Nc2nc3ccccc3o2)NC2=C1C(=O)CCC2 (centres undefined),x,x,n,x,x,x
O=C(Nc1ncc(Cc2ccc(C(F)(F)F)cc2)s1)c1ccc(-c2cccnc2)o1,x,x,n,x,x,x
SMILES,B2AR arrestin ag,TSG101-PTAP inh,NTMT1 inhibitor,GALK inhibitor,FH mod,DRV1 agonist
COc1ccc(C2CC(=O)N3CN(C4CCCCC4)CSC3=C2C#N)c(OC)c1 (centres undefined),n,n,16µM,n,n,n
Cc1ccc(Cn2ccn(CC(=O)Nc3ccccc3C(F)(F)F)c(=O)c2=O)cc1,n,n,n,n,n,n
Clc1ccc(-c2cn3cc(Cc4ccccc4)sc3n2)cc1,n,n,n,n,n,n
CCOc1ccc(NC(=O)Cn2nnc(C(=O)NCCc3ccccc3)c2N)cc1,n,n,n,n,n,88
O=C(NO)c1cnc(NC2(c3cccc(F)c3)CCCCC2)nc1,x,x,n,x,x,x
NC(=O)C1CCN(c2ncc(Br)s2)CC1,x,x,40µM,x,x,x
COc1ccccc1N(CC(=O)Nc1cc(C)cc(C)c1)S(C)(=O)=O,n,n,n,n,n,n
COC(=O)C#Cc1ccc([N+](=O)[O-])cc1,x,x,n,x,n,x
Nc1ccccc1OCCn1c(CCNC(=O)C2CCCCC2)nc2ccccc21,x,x,n,x,x,x
CCn1cc(C(=O)N2CCN(c3cccc(C)c3C)CC2)c2cc(OC)c(OC)cc2c1=O,n,u,n,n,n,76
CC(C)(C)N=Cc1c(-c2ccccc2)no[n+]1[O-],x,x,n,x,x,x
CC(=O)c1ccc(N2CCN(C(=O)c3ccc4c(c3)CC(=O)N4)CC2)cc1,x,x,n,x,x,x
CC1(C)O[C@H]2CC(=O)OC[C@@]23C1=C(O)C(=O)[C@]1(C)C3CC[C@@]2(C)[C@H](c3ccoc3)OC(=O)[C@H]3O[C@]321 (some centres undefined),x,x,n,x,n,x
CCCc1ccc(OCC(=O)Nc2sc3c(c2C(=O)OC)CCCCC3)cc1,n,n,89µM,n,n,n
CCCCN(CCCC)c1nc(-c2ccccc2)nc2ccccc12,n,n,u,n,n,110
Cc1ccc(Nc2ncnc3c2cnn3-c2ccccc2)c(C)c1,n,n,11µM,n,n,n
Nc1nccn2c(C3CCC(C(=O)O)CC3)nc(-c3cc4cccc(Cl)c4[nH]3)c12 (centres undefined),x,x,35.5µM!,x,n,x
CCOc1ccc(CCNC(=O)c2cc3sccc3n2CCN(C)C)cc1OCC,x,x,n,x,x,x
[N-]=[N+]=Nc1ccc(C(=O)CSC[C@H](NC(=O)CC[C@H](N)C(=O)O)C(=O)NCC(=O)O)cc1,x,x,x,x,32µM,n
O=C([C@H](Cc1ccc(O[S+](=O)([O-])c2cccc3cnccc23)cc1)N[S+](=O)([O-])c1cccc2cnccc12)N1CCN(Cc2ccccc2)CC1,x,x,n,x,x,x
Cc1nnc(-c2ccc(-c3ccc(C(=O)Nc4ccc(O)c(N5CCN(C)CC5)c4)cc3)c(C)c2)o1,x,x,n,x,n,x
COc1ccccc1CNC(=O)Cn1c(=O)ccc2cc(S(=O)(=O)N3CCC(C)CC3)ccc21,n,n,n,n,n,n
Cc1nc(-c2ccc(S(=O)(=O)Nc3ccc(OC(F)(F)F)cc3)cc2)co1,n,n,n,n,n,114
Fc1ccccc1Cc1cn2cc(-c3ccc(Cl)cc3)nc2s1,n,n,n,n,n,68
O=C(c1ccc(F)cc1)C1CCN(CCn2c(=O)[nH]c3ccccc3c2=O)CC1,x,x,u,x,n,82.3!
O=C(O)c1ccc(-n2cccc2/C=C2\SC(=O)N(Cc3ccc(F)cc3)C2=O)cc1,x,x,79µM,x,x,x
CCc1oc2ccccc2c1C(=O)c1cc(Br)c(O)c(Br)c1,x,x,79.4µM,x,n,n
